Compound activity (PubChem)
Marburg entry inh: Marburg virus entry inhibition. Marburg virus pseudotyped entry inhibition, cell reporter. Potency, µM (top dose mostly 37.8 µM), hits mostly inhibitors. 300,000 compounds, 1.8% hits. AID 540276; calls by dose curve; tested in HEK293 cells
Vaccinia Venus: inhibitors of vaccinia virus (Venus reporter). Vaccinia virus Venus reporter expression, fluorescence. Potency, µM (series often up to 36.5 µM), usual class: inhibitors. 330,000 compounds, 0.46% hits. AID 720580; calls by dose curve; tested in A549 cells; also: nearly all actives have a fitted effect of over 30% in size
HCMV antiviral: blocks human cytomegalovirus replication; HFF cells, HCMV-luciferase reporter, 72 h; hits give low values; activity change, negative = inhibition, % at 57.5 µM; 410,000 compounds, 4.5% hits; AID 1259415; in the data active = activity change below about -60%; inconclusive = no clear call, values can overlap the other calls; inactive = above about -39%
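Steps: HFFs plated, 16 h 37C; compounds added; HCMV-luciferase added to MOI 1 PFU/cell; 72 h 37C; OneGlo reagent, 5 min room temperature; luminescence read, normalized to controls.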
LASV entry inh: blocks Lassa virus binding to or entry into cells; Lassa virus pseudotype entry inhibition, cell reporter; Potency, µM (titrated, usually from 37.9 µM), actives largely listed as inhibitors; 300,000 compounds, 1.2% hits; calls by dose curve; tested in HEK293 cells; also: nearly all actives have a fitted effect of over 50% in size
Vaccinia mCherry: vaccinia inhibition (mCherry reporter); Vaccinia virus mCherry reporter infection, fluorescence; Potency, µM (series often up to 36.5 µM), most hits filed as inhibitors; AID 720579; 310,000 compounds, 0.63% hits; calls by dose curve; tested in A549 cells; also: nearly all actives have a fitted effect of over 35% in size
HCV inh: inhibitors of hepatitis C virus infection; Huh7.5.1 HCVcc-Cre infection, luciferase reporter, 44 h; Potency, µM (titrated, usually from 41.8 µM), hits mostly inhibitors; 340,000 compounds, 3.4% hits; active = well fitted inhibition curve with a large enough effect; inconclusive = small, poorly fitted or top-dose-only effect, or another doubt; inactive = no such curve, though single readings can be large or run the other way
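Cells (1,000/well) were plated 4 h before compound, then infected with HCVcc-Cre virus (~0.5 moi). After 44 h further culture, infection was read as luciferase luminescence following a 15 min substrate incubation at room temperature.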
Numbers stand for hits; . = inactive; ? = inconclusive; / = no result shown; ! = repeats disagree; [ ] = remark or other dose. Shown are actives, neighbours in structure and some others; about 7.8% of the full set was active somewhere.

SMILES	Marburg entry inh	Vaccinia Venus	HCMV antiviral	LASV entry inh	Vaccinia mCherry	HCV inh
CCN(CC)c1ccc(/C=C(\C#N)C(=O)NCc2ccccc2)cc1	.	.	/	?	?	25µM
CCOC(=O)c1cc(-c2ccccc2)sc1NC(=O)CN1C(=O)NC(CC)(c2ccc(F)cc2)C1=O (stereo not drawn)	?	/	.	.	/	10µM
CCC(=NCc1ccco1)c1c(O)n(-c2ccc(C)cc2)c(=O)[nH]c1=O	?	/	.	0.58µM	/	.
CC1CC(C)CN(C(=S)SCc2nc(N)nc(Nc3ccccc3)n2)C1 (stereo not drawn)	?	.[7.34 µM]	-65	.	.[7.34 µM]	?
COc1ccc(NC(=O)Cn2c(=O)n(Cc3ccccc3Cl)c(=O)c3cc(OC)c(OC)cc32)cc1OC	.	.	.	.	.	/
COc1ccc2oc(C(=O)OCC(=O)N3C(C)CCCC3C)c(C)c2c1 (stereo not drawn)	.	.	.	.	.	.
COc1ccc(/C=N/NC(=O)c2ccc(N(C)S(=O)(=O)c3ccccc3)cc2)cc1	/	/	.	/	/	12.6µM
COc1ccc(NC(=O)COc2ccc(N(C)S(=O)(=O)c3ccc(C)cc3)cc2)cc1	.	.	.	.	.	?
COc1ccc(CN2CCN(c3ccccc3)CC2)c(C)c1C	?	/	.	10µM	/	.
COc1cc(C2CC(=O)Nc3cc4c(cc32)OCCO4)cc(Br)c1OC (stereo not drawn)	?	.[7.34 µM]	-81	?	?	/
COc1ccccc1-c1nnc(SCC(=O)NC2CCCCC2)o1	.	?	.	.	11.2µM	.
COc1cccc(NC(=O)c2c(-c3ccc(C)cc3)nnc3ccccc23)c1	/	.	.	.	.	/
CC1CCCCN1C(=O)c1cc2nc(-c3ccccc3)cc(-c3ccccc3)n2n1 (stereo not drawn)	?	?	.	.	?	11.2µM
Cc1csc(CNc2ncnc3ccc(-c4cccnc4)cc23)c1	/	/	.	/	/	/
CCCc1nc2c(=O)n(C)c(=O)nc-2n(C)n1	?	1µM	-98.5	1µM	?	2.51µM
Cc1[nH]c2ccccc2c(=O)c1C(=O)/C=C/c1ccccc1	/	?	-97	/	3.2µM	11µM
CCN1C(N(C)CCOC)=NC(c2cccc(F)c2)C(C(=O)OC)=C1C (stereo not drawn)	.	/	/	?	/	/
CCCC1O[C@@H]2C[C@H]3[C@@H]4CCC5=CC(=O)C=C[C@]5(C)[C@H]4[C@@H](O)C[C@]3(C)[C@]2(C(=O)CO)O1 (stereo partly drawn)	9.2µM	.	.	?	.	.[8.37 µM]
Cc1ccc(-c2cc(C(F)F)nc(N3CCOCC3)n2)cc1	?	?	.	.	.	5.62µM
CC(C)c1nnc(NC(=O)CC(=O)Nc2ccccc2C(=O)O)s1	?	.	.	6.31µM	/	.
N#Cc1ccc2c(c1)C[C@]1(c3ccsc3)Oc3c(c(=O)oc4ccc(F)cc34)[C@@H]2O1	.	/	/	?	/	/
COc1ccc(NC(=O)Nc2cn(CC(C)C)c(=O)c3ccccc23)c(OC)c1	/	.	-104	.	.	/
O=C(NCc1cccc(F)c1)c1ccc(CS(=O)c2ccccc2Cl)o1 (stereo not drawn)	/	.	.	.	.	/
Cc1ccc2c(Sc3ccc(Cl)cc3)c(C(=O)NCCC(C)C)[nH]c2c1	.	.	.	.	.	/
CCc1ccc2c(c1)c(=O)c(C(=O)c1ccccc1)cn2CC(=O)Nc1ccc(C)c(Cl)c1	.	?	-68.6	.	?	/
SMILES	Marburg entry inh	Vaccinia Venus	HCMV antiviral	LASV entry inh	Vaccinia mCherry	HCV inh
O=C(/C=C/c1ccc(S(=O)(=O)N2CCOCC2)cc1)Nc1cc(F)ccc1F	?	.	.	.	.	?
CCOC(=O)c1ccccc1NC(=O)CN(c1ccccc1)S(=O)(=O)c1ccc(OCC)cc1	.	.	?	.	.	/
CCn1c2c(c(=O)n3ncc(C(=O)Nc4cccc(Cl)c4C)c13)CN(Cc1ccc(OC)cc1)CC2	/	.	?	.	.[7.34 µM]	/
COC(=O)[C@H](CC(C)C)N(Cc1ccc(Br)cc1)S(=O)(=O)CCl	/	/	/	.	/	/
COc1ccccc1C(CCNCc1ccccc1)c1ccc(OC(C)C)cc1 (stereo not drawn)	/	/	-101.5	/	/	?
c1ccc2sc(N3CCCN(Cc4nc(-c5cnccn5)no4)CC3)nc2c1	?	.	-78.6	.	.	?
CCc1cc(C(=O)NCC2Cc3cccc(-c4ccc(C(=O)OC)cn4)c3O2)no1 (stereo not drawn)	/	.	/	/	.	/
CC(C)C(c1nnnn1Cc1ccccc1)N1C(=O)C(=O)c2ccccc21 (stereo not drawn)	/	/	.	/	/	/
C=CCn1c(N2CCCCCC2)nc2c1c(=O)[nH]c(=O)n2C	.	.	.	.	?	.
CC(NC(=O)Nc1cccc([N+](=O)[O-])c1)(C(F)(F)F)C(F)(F)F	?	?	-93.3	?	?	.
CN(C)S(=O)(=O)c1cccc(C(=O)NCC2CCCCC2)c1	.	.	-78	.	.	.
Cc1ccc(C(=O)NCC(=O)OCc2cc(=O)n3nc(C4CCCCC4)sc3n2)cc1	/	.	.	.	.	/
CCOC(=O)C1=C(C)NC(C)=C(C(=O)OCC)C1c1c(F)c(F)c(F)c(F)c1F	?	/	/	16µM	/	/
CC(=O)[C@H]1CCC2C3CC=C4C[C@@H](OS(=O)(=O)O)CC[C@]4(C)C3CC[C@@]21C (stereo partly drawn)	.	/	/	?	/	/
CCOC(=O)C1CCCN(S(=O)(=O)c2cc3c(cc2C)NC(=O)CO3)C1 (stereo not drawn)	/	.	.	.	.	/
FC(F)(F)c1cc(-c2ccc(Cl)cc2)nc(NCc2cccnc2)n1	.	?	.	.	?	11.2µM
CCC(C)n1c(=N)c(C(=O)NCc2ccccc2)cc2c(=O)n3cc(C)ccc3nc21 (stereo not drawn)	.	.	-73	.	.	/
CCCCn1nc2cc(C(=O)NCc3ccccc3OC)ccc2c1OCC	/	.	.	/	.	3.55µM
O=C(NCc1ccccc1)C1=C[C@@H](c2ccc(Br)cc2)C[C@@H](OCc2ccc(CO)cc2)O1	/	?	.	/	.	?
CCc1nc(N2CCN(C(=S)NCCCOC)CC2)c2c3c(sc2n1)CCCC3	/	/	-64	/	/	?
CCCn1c(C)cc(=O)c2cc(NC(=O)c3cnccn3)ccc21	.	.	.	.	.	2.2µM
CC(C)(C)OC(=O)[C@H](Cc1ccccc1)NC(=O)c1nc[nH]c1C(=O)N[C@@H](CCCCN)C(=O)OC(C)(C)C	/	.	-68	/	.	.
CCc1ccc(N/C(=N/c2nc(C)cc(C)n2)NC(C)=O)cc1	/	/	-60	/	/	.
Cc1ccc2[nH]cc(C(c3ccccc3)c3cccs3)c2c1 (stereo not drawn)	?	.[7.34 µM]	-79	.	.[7.34 µM]	/
Cc1nc2ccccc2n1CCOc1ccccc1	?	.	?	.	.	?
Cn1nc(C(C)(C)C)cc1C(=O)NCc1cc(F)cc2c1OCOC2	/	/	-72	/	/	?
c1cnc(-c2noc(CN3CCN(C4CCCC4)CC3)n2)cn1	.	.	.	.	.	.
CCN(CC)c1ccc(NC(=O)CN(C)S(=O)(=O)c2cccc3nsnc23)c(C)c1	?	.[7.34 µM]	-66.6	.	.[7.34 µM]	/
CCN1CCN(C(=O)c2ccc3c(c2)N(Cc2cccc(Cl)c2)C(=O)c2ccccc2S3=O)CC1 (stereo not drawn)	/	.	?	.	.	/
